Source: PubChem (National Center for Advancing Translational Sciences (NCATS))
Compounds with a hit are over-represented: about 19% of the library has one in this group of screens.
IL1B secr inh: qHTS for Inhibitors of Inflammasome Signaling: IL-1-beta AlphaLISA Primary Screen; THP-1 LPS/ATP IL-1B secretion, AlphaLISA, 16 h; stronger effect = lower value; activity change, % at 57.5 µM; 360,000 compounds, 4.7% hits; AID 743279, 2014; in the data active = activity change below about -50%; inconclusive = mostly about -30% to -49%
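THP-1 cells pretreated 1 hr with compounds (up to 57.5 uM final), then stimulated with LPS (250 ng/mL final) plus ATP (1.25 mM final); secreted IL-1B measured by AlphaLISA after 16 hr, decreased signal indicating inhibition.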
Chronic BCR inh: qHTS Assay to Find Inhibitors of Chronic Active B-Cell Receptor Signaling. ABC-DLBCL IkBa-CBG/CBR reporter, luminescence ratio, 4 h. AID 493014, 2011. 340,000 compounds, 0.05% hits. Potency, µM (top dose mostly 46.1 µM), usual class: inhibitors; active = well fitted inhibition curve with a large enough effect in the signal ratio, with a control signal flat, not every such curve was filed as active; inconclusive = small, poorly fitted or top-dose-only effect, or effect the other way, or a change in a side signal; the % refers to the signal ratio
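TMD8 human ABC-DLBCL cells with doxycycline-inducible IκBα–green luciferase fusion and unfused red luciferase, in 0.5% FBS medium; compounds up to 46 uM, 4 h at 37C. Green/red luminescence ratio, filter-overlap corrected, fitted to concentration-response curves.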
TDP1 cell CPT: qHTS for Inhibitors of human tyrosyl-DNA phosphodiesterase 1 (TDP1): qHTS in cells in presence of CPT; chicken DT40 Tdp1-/-;hTDP1 cells + 20 nM CPT, ATP luminescence, 48 h; Potency, µM (doses to about 46.2 µM), usual class: inhibitors; 420,000 compounds, 12% hits; also: nearly all actives have a fitted effect of over 55% in size
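Cell growth measured by CellTiter-Glo luminescence after a minimum 48 h, 37 C compound exposure with 20 nM CPT in Tdp1-knockout DT40 cells stably expressing hTDP1, seeded 400/well; qHTS titration format.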
TDP1 cell noCPT: qHTS for Inhibitors of human tyrosyl-DNA phosphodiesterase 1 (TDP1): qHTS in cells in absence of CPT; DT40 Tdp1-/- hTDP1 cells, no CPT, ATP luminescence, 48 h; Potency, µM (titrated, usually from 46.2 µM), actives largely listed as inhibitors; 420,000 compounds, 15% hits; also: nearly all actives have a fitted effect of over 55% in size
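Growth of hTDP1-complemented DT40 Tdp1-knockout cells is measured by ATP luminescence after at least 48 hr compound exposure at 37 °C, with DMSO substituting for the 20 nM CPT used in the parallel screen.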
MCF10A rerep: A quantitative high throughput screen for small molecules that induce DNA re-replication in MCF 10a normal breast cells. MCF 10A DNA re-replication, Hoechst nuclear intensity, 48 h. Potency, µM (top dose mostly 46.1 µM), usual class: activators. 350,000 compounds, 2.9% hits. AID 624296, 2012; also: nearly all actives have a fitted effect of over 50% in size
SW480 rereplic: A quantitative high throughput screen for small molecules that induce DNA re-replication in SW480 colon adenocarcinoma cells. AID 624297, 2012. SW480 DNA re-replication, Hoechst DNA content imaging, 48 h. Potency, µM (titrated, usually from 46.1 µM), most hits filed as activators. 340,000 compounds, 1.8% hits; also: nearly all actives have a fitted effect of over 55% in size
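Treated cells incubate 48 hr (37 C, 5% CO2), are stained 40 min with Hoechst, and nuclear fluorescence is enumerated; a rise in nuclei with high DNA signal marks re-replication.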
Numbers stand for hits; . = inactive; ? = inconclusive; / = no result given; [ ] = dose if it differs, or a comment. Unless noted, calls follow the shape of the dose curve; as a rule, active = well fitted curve in the direction sought with a large enough effect; inconclusive = small, poorly fitted or top-dose-only effect, or another doubt; inactive = no such curve, though single readings can be large; an effect the other way counts as inactive or inconclusive.

SMILES	IL1B secr inh	Chronic BCR inh	TDP1 cell CPT	TDP1 cell noCPT	MCF10A rerep	SW480 rereplic
O=C(Nc1noc2ccccc12)c1ccc(F)cc1	/	/	.	.	/	/
CCOC(=O)[C@]12CCC=C1N(Cc1ccc3c(c1)OCO3)C(=O)[C@H](CC(=O)NCCCOC)C2	.	/	.	.	/	/
C=CCn1c(O)c(N=NC(=O)C(O)c2ccccc2)c2ccccc21 (stereo not drawn)	?	.	.	.	.	.
COc1cc(=O)n2c(c1C(=O)NC(C)c1ccco1)CCN(Cc1ccnc3ccccc13)CC2 (stereo not drawn)	/	/	?	.	/	/
CCOc1ccc(NC(=O)CN(C)C(=O)C2CCN(C(=O)Nc3ccccc3)CC2)cc1OCC	.	/	.	.	.	.
CCCc1ccc2oc(C(=O)N(C)Cc3nccs3)c(C)c2c1	.	?	?	?	?	.
CN(C(=O)c1cnn(-c2ncc3c(n2)-c2ccccc2CCC3)c1C1CC1)C1CCOC1 (stereo not drawn)	/	/	.	.	/	/
COc1cccc(-c2nc(CS(=O)(=O)CC(=O)NCCc3cc(OC)ccc3OC)c(C)o2)c1	.	.	.	18µM	.	.
COCCn1c(=O)c(-c2ccc(OC)cc2)nc2cnc(OCc3ccccc3)nc21	/	/	.	.	/	/
Cc1ccn2cc(-c3cccc(S(=O)(=O)N4CCCC4)c3)nc2c1	-61.0	.	18.4µM	23.1µM	.	.
Cc1nn(C)cc1CN1CCOc2ccc(C(C)(O)COc3ccccc3)cc2C1 (stereo not drawn)	/	/	.[9.04 µM]	.	/	/
CCn1c(SCc2ccccc2)nc2cc(S(N)(=O)=O)ccc21	.	.	.	?	?	.
COc1ccc(CC(=O)N(C)Cc2ccc(C(C)(C)C)cc2)cc1S(=O)(=O)N1CCOCC1	.	.	20.6µM	29.1µM	.	?
CCN(c1ccccc1)S(=O)(=O)c1ccc(F)c(C(=O)Nc2ccc(C)cc2)c1	/	.	9.2µM	12µM	/	/
O=CNc1cc(-c2ccc(C(=O)NC3CC3)cc2)cn2c(-c3ccccc3)cnc12	?	/	10µM	7.3µM	/	/
CCN(C[C@H]1N[C@@](CC)(C(=O)OC)[C@H]2C(=O)N(Cc3ccccc3)C(=O)[C@@H]12)C(=O)c1ccccc1	.	.	?	?	.	.[9.22 µM]
Nc1nc(CSc2ccc(Cl)cc2)nc(N2CCCCC2)n1	-59	?	.	.	.	.
Cc1ccc(Cl)cc1NC(C#N)c1ccccc1 (stereo not drawn)	.	.	.	?	.	.
NNC(=O)COc1ccc(-c2n[nH]c(C(F)(F)F)c2-c2ccc(Br)cc2)c(O)c1	.	?	.	.	18µM	.
O=C1C(c2ccccc2)C2C=CC(C2)N1O (stereo not drawn)	.	/	.	.	.	.
CC(C)c1ccc([N+](=O)[O-])cc1S(=O)(=O)N1CCN(C)CC1	.	.	.	.	.	?
Cc1ccccc1NC(=S)NC(NC(=O)c1ccccc1C)C(Cl)(Cl)Cl (stereo not drawn)	.	.	?	20.6µM	.	.
Cc1onc(-c2c(Cl)cccc2Cl)c1-c1nnc(-c2ccc(Cl)cc2)o1	.	.	?	16µM	?	.
C=CCn1c(O)c(N=Nc2ccccc2C)c2ccccc21	.	.	18.4µM	?	?	?
CC(=O)Nc1cccc(-c2ccnc3c2CC(C(=O)NCc2ccc(N4CCN(C)CC4)cc2)O3)c1 (stereo not drawn)	.	/	?	?	/	/
SMILES	IL1B secr inh	Chronic BCR inh	TDP1 cell CPT	TDP1 cell noCPT	MCF10A rerep	SW480 rereplic
O=[S+]([O-])([O-])c1ccc2c(c1)cc([S+](=O)([O-])[O-])c1nn(-c3ccc(/C=C/c4ccc(-n5nc6c([S+](=O)([O-])[O-])cc7cc([S+](=O)([O-])[O-])ccc7c6n5)cc4[S+](=O)([O-])[O-])c([S+](=O)([O-])[O-])c3)nc12	/	/	.	.	/	/
CCOc1ccc(CNn2cnnc2)cc1	.	.	16.4µM	?	.	.
C/C=C/c1cnc2c(c1)C(=O)N([C@@H](C)CO)C[C@H](C)[C@@H](CN(C)S(=O)(=O)c1ccc(C)cc1)O2	.	/	23µM	23µM	/	/
COc1cccc(CNC(=O)c2ccc(-c3nc(CS(=O)(=O)c4ccccc4)c(C)o3)cc2)c1	/	/	?	23µM	/	/
COc1ccc(C(C)=O)cc1CSc1nnc(C)s1	.	.	.	.	.	.
CC(=O)n1c(Cl)c(NC(=O)CCl)c2ccccc21	-100.6	?	10.3µM	11.6µM	?	?
CCCCN(C=O)c1c(CC)nc2ccc(C(=O)NCCCN3CCCC3=O)cn12	.	/	.	.	/	/
Cc1nc2ccc(NS(=O)(=O)c3ccccc3F)cc2s1	.	.	?	?	.	.
C[N+]1(CC(=O)c2ccc(Cl)cc2)CCOCC1	/	/	.	.	/	/
CC(C)NC(=S)NC(=O)/C=C/c1ccc(F)cc1	-53	.	21µM	15µM	?	.
O=C(N/N=C/c1cccnc1)c1cc(-c2ccc(Br)cc2)nc2ccccc12	?	?	12µM	8.2µM	?	21µM
Cc1cc(C(=O)Nc2ccc(Br)cc2F)n(-c2ccccc2)n1	?	.	?	.	.	.
Cc1cc(C)cc(S(=O)(=O)c2cnc3ccccc3n2)c1	-99	?	?	?	?	?
Cc1ccc(S(=O)(=O)c2ccc(C)cc2)cc1	.	.	.	.	.	.
CCc1ccc(C(=O)COC(=O)C2CCN(c3ccc(C(F)(F)F)cn3)CC2)cc1	.	.	.	.	.	.
CCC(=O)NCCc1sc2nc(-c3ccc(OC)cc3)nn2c1C	/	?	.	?	/	/
Cc1ccc(NC(=O)NCCc2c(C)nn(C)c2C)cc1Cl	/	/	?	23.1µM	/	/
COc1cccc(C2=NNC(=NCc3ccccc3)SC2)c1	.	?	?	?	.	.
CC(=O)Nc1ccc2c(c1)C(C)(C)C(C)N2C (stereo not drawn)	.	.	16µM	?	.	.
FC(F)(F)c1ccccc1-c1cc(NCc2cccnc2)ncn1	/	/	.	.	/	/
O=C1CC2(CCCC2)Oc2ccccc21	.	/	.	.	?	.
CN(C)c1nc2c(N)ncnc2n1C1OC(CO)C(O)C1O (stereo not drawn)	.	/	.	.	.	.
CN(C(=O)COC(=O)CNC(=O)CNC(=O)c1ccc(Cl)cc1Cl)c1ccccc1	-143	?	.	?	?	.
COc1cccc(Nc2nc(-c3ccccc3)nc3ccccc23)c1	-73.0	?	23.1µM	?	?	?
O=C(CCC1CCCCC1)Nc1ccc(C(=O)c2ccncc2)cc1	-92.2	.	?	?	.	.
